15-hLO inh: qHTS Assay for Inhibitors of 15-hLO (15-human lipoxygenase) | Polyunsaturated fatty acid lipoxygenase ALOX15 (Homo sapiens), P16050 | 74,000 compounds, 1.4% hits | Potency, µM (highest dose often 57.1 µM), most hits filed as inhibitors | purified 15hLO-1, xylenol orange hydroperoxide absorbance; active means well fitted curve in the direction sought with a large enough effect; inconclusive means small, poorly fitted or top-dose-only effect, or another doubt; inactive means no such curve, though single readings can be large; an effect the other way counts as inactive or inconclusive; further: nearly all actives have a fitted effect of over 55% in size
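Compounds were preincubated 15 min at room temperature with 40 nM purified human enzyme (25 mM Hepes pH 7.5, 0.01% Triton X-100); 50 uM arachidonic acid reacted 6 min. Fe-xylenol orange detection, 30 min, absorbance ratio 573/405 nm.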
USP2a inhib: qHTS Assay for Inhibitors of Ubiquitin-specific Protease USP2a. Ubiquitin carboxyl-terminal hydrolase 2 (Homo sapiens), O75604. USP2a enzymatic assay, qHTS inhibition. Potency, µM (highest dose often 38.3 µM), usual class: inhibitors. 60,000 compounds, 0.1% hits. AID 927, 2007; active means well fitted curve in the direction sought with a large enough effect; inconclusive means small, poorly fitted or top-dose-only effect, or another doubt; inactive means no such curve, though single readings can be large; an effect the other way counts as inactive or inconclusive; further: nearly all actives have a fitted effect of over 60% in size
Target sequence (O75604 whole entry, looked up): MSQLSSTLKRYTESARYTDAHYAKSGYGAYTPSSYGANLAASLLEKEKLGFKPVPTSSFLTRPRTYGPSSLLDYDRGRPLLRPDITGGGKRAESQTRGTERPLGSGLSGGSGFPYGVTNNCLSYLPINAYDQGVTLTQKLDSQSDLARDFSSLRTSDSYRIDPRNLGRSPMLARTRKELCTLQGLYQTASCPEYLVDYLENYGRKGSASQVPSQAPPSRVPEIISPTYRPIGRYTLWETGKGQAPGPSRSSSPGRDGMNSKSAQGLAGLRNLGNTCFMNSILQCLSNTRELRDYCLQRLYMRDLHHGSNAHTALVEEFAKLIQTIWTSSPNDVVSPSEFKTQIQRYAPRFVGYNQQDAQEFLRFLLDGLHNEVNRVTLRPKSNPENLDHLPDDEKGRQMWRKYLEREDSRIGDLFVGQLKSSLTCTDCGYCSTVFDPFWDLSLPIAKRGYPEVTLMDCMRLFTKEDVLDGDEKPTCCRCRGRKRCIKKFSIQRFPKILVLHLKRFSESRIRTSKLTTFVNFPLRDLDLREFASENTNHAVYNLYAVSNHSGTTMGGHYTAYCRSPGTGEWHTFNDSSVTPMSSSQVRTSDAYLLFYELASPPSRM
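20 nM USP2 core + cpd, 30 min RT; add 20 nM Ub-PLA2/20 uM NBD C6-HPC; read Ex460/Em535 at 0 h and 2.5 h. Normalized to NEM; qHTS curve fit/classification.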
Tau fil binding: qHTS Assay for Tau Filament Binding | Potency, µM (titrated, usually from 57.1 µM) | recombinant tau filaments, thioflavin S fluorescence, 15 h; filaments grown with octadecylsulfate alongside compound | Microtubule-associated protein tau (Homo sapiens), P10636 | 71,000 compounds, 2% hits; active means well fitted curve in the direction sought with a large enough effect; inconclusive means small, poorly fitted or top-dose-only effect, or another doubt; inactive means no such curve, though single readings can be large; an effect the other way counts as inactive or inconclusive;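 further: actives lower thioflavin S fluorescence by blocking filaments or displacing dye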
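Assay mix: 1 uM His-tagged tau, 30 uM sodium octadecylsulfate, thioflavine S dye in HEPES/NaCl/DTT buffer. Compound is added prior to the inducer. Fluorescence after 15 h at 37 C.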
Hsp90 Hop PPI: qHTS Assay for Disrupters of an Hsp90 Co-Chaperone Interaction. AlphaScreen TPR2A-His6 binding biotin-Hsp90 C-terminal peptide. Potency, µM (top dose mostly 57 µM). 71,000 compounds, 0.44% hits. AID 595, 2007; active means well fitted curve in either direction with a large enough effect; inconclusive means small, poorly fitted or top-dose-only effect, or another doubt
Tau ThS bind: Tau ThS binding assay | 60 compounds, 40% hits | Potency, µM | shares compounds with Tau fil binding | recombinant tau filaments, Thioflavin S fluorescence displacement | AID 911, 2007
aSyn ThS bind: Alpha-synuclein ThS binding assay | shares compounds with Tau fil binding | recombinant alpha-synuclein fibrils, ThS fluorescence displacement | Potency, µM | 60 compounds, 40% hits
Abeta ThS displ: Beta amyloid ThS binding assay | 60 compounds, 50% hits | Abeta1-42 fibrillization, thioflavin S fluorescence, overnight 37 C | shares compounds with Tau fil binding | Potency, µM
Numbers stand for hits; n = inactive; u = inconclusive; x = not tested or not shown; [ ] = remark or other dose. Rows were chosen to be rich in hits. Some 3.2% of all compounds tested hit in one or more screens of this group. Unless noted, the call rests on the fitted dose curve.

SMILES | 15-hLO inh | USP2a inhib | Tau fil binding | Hsp90 Hop PPI | Tau ThS bind | aSyn ThS bind | Abeta ThS displ
CCOc1cc2[nH]c(=O)n(CCCCC(=O)NC3CCCCC3)c(=O)c2cc1OCC | n | n | n | u | n | n | n
Nc1ccc(Nc2ccccc2N)cc1 | u | n | n | u | 2.8µM | 2.3µM | 2µM
CN(C)c1ccc(C(=C2C=CC(=[N+](C)C)C=C2)c2c(O)c(S(=O)(=O)O)cc3cc(S(=O)(=O)O)ccc23)cc1 | n[11.4 µM] | x | n[11.4 µM] | u | u | n | n
CC(C)OC(=O)c1ccc(N2C(=O)C3CC=CCC3C2=O)cc1 (configuration not stated) | n | n | n | n | x | x | x
CS(=O)(=O)Nc1cccc(-c2nc(-n3ccnc3)c3ccccc3n2)c1 | n | n | n | n | x | x | x
Cc1cc(C(=O)Nc2ccc(N3CCOCC3)cc2)c2ccccc2n1 | n | n | 7.9µM | n | n | n | n
CCOC(=O)N1CCc2c(sc3c2C(=O)NC(c2ccc(-c4ccc(Cl)cc4)o2)N3)C1 (configuration not stated) | n | n | 0.63µM | n | n | n | n
O=C(O)c1ccc(S(=O)(=O)N=Nc2c(O)[nH]c3ccccc23)cc1 | n[11.4 µM] | x | n[11.4 µM] | n[11 µM] | x | x | x
Nc1c(N=Nc2ccc(-c3ccc(N=Nc4cc(S(=O)(=O)O)c5ccccc5c4N)cc3)cc2)cc(S(=O)(=O)O)c2ccccc12 | x | x | x | x | 0.29µM | 0.42µM | 2.4µM
CCCCOc1ccc(C(=O)Nc2ccc(N3CCN(C)CC3)cc2)cc1 | n | n | 1µM | n | u | n | n
CC1(C)C(O)C=C[C@@]2(C)C1CC(=O)O[C@@]1(C)C3=CC(=O)OC(c4ccoc4)[C@]3(C)CCC21 (some centres not stated) | n | n | x | x | x | x | x
CN1c2cccc3cccc(c23)N(C)C1(C)C | n | n | n | n | n | u | u
CCCCNC(=O)NS(=O)(=O)c1ccc(NS(=O)(=O)c2ccccc2)cc1 | n | n | n | n | x | x | x
Cc1cc(-c2ccc(N=Nc3ccc4c(S(=O)(=O)O)cc(S(=O)(=O)O)c(N)c4c3O)c(C)c2)ccc1N=Nc1ccc2c(S(=O)(=O)O)cc(S(=O)(=O)O)c(N)c2c1O | u | x | 3.2µM | 4µM | 0.19µM | 0.77µM | 0.92µM
Cc1ccc(NCCNc2ccc(C)cc2)cc1 | n | x | n | n | x | x | x
CC(C)CO/N=C1/C[C@@H](O)[C@@H](O)[C@@H]2[C@@H]3C(=O)N(C[C@@H]4CCCO4)C(=O)[C@H]3CC[C@H]12 | n[11.4 µM] | x | x | x | x | x | x
CN(C)c1ccc(/C=C2/C(=O)Nc3ccccc32)cc1 | n | n | 1µM | u | 0.99µM | 1.4µM | 0.67µM
Cc1noc(C)c1C(=O)Nc1c(F)cc(F)cc1Br | n | n | n | n | x | x | x
N=C(N)c1ccc(N=Nc2c(O)ccc3c2[nH]c2ccccc23)cc1 | n[11.4 µM] | x | 1µM | u | 0.81µM | 2.6µM | 1µM
COc1cccc2c1C(=N)c1c(O)c3c(c(O)c1C2=O)C[C@](O)(C(C)=O)C[C@@H]3O[C@H]1C[C@H](N)[C@@H](O)[C@H](C)O1 | n[11.4 µM] | x | 1.3µM | n[11 µM] | 1.8µM | 2µM | 0.68µM
O=C(c1cnn2c(C(F)(F)F)cc(-c3ccco3)nc12)N1CCc2ccccc2C1 | n | n | u | n | x | x | x
CCCn1c(=O)c2ccccc2n2c(SCc3cc(=O)n4ccsc4n3)nnc12 | n | n | n | n | x | x | x
CCN1CCN(CCCNC(=O)c2cc3sccc3n2CC)CC1 | n | x | n | n | x | x | x
COC(=O)C1=C(C)N=c2s/c(=C/c3ccoc3)c(=O)n2C1c1ccccc1 (configuration not stated) | u | n | n | n | x | x | x
CCOC(=O)C1CCN(S(=O)(=O)c2cccc3nonc23)CC1 | n | n | n | n | n | n | n
SMILES | 15-hLO inh | USP2a inhib | Tau fil binding | Hsp90 Hop PPI | Tau ThS bind | aSyn ThS bind | Abeta ThS displ
CN(C)c1ccc(NC(=S)c2ccccn2)cc1 | n | n | 5µM | u | 7.1µM | 8.9µM | 6.2µM
CC(=O)Nc1ccc(C(=O)CSc2nnc3scc(-c4ccccc4)n23)cc1 | n | n | n | n | x | x | x
Cc1ccc(S(=O)(=O)CCC(=O)c2ccc(O)cc2O)cc1 | n | x | n | n | x | x | x
Cc1cc(NC(=O)c2cc3nc(C4CC4)cc(C(F)(F)F)n3n2)no1 | n | n | n | n | u | n | u
COc1ccc(-c2cnn(-c3ccccc3)c2N)cc1OC | n[11.4 µM] | n[7.66 µM] | n[11.4 µM] | n[11 µM] | x | x | x
CCN(CC)c1ccc(NC(=O)Nc2ccc(C(C)=O)cc2)cc1 | n | n | u | n | x | x | x
CC(=O)OCCNc1cc(N2CCN(C)CC2)c2noc3c2c1C(=O)c1ccccc1-3 | n | x | 3.2µM | u | 3µM | 2.7µM | 1.3µM

High-throughput results as filed in PubChem.
